Screens from PubChem BioAssay.
USP7 inh: inhibitors of human USP7 deubiquitinase; Q93009; 47,000 tested, 0.3% active; purified USP7, Ub-rhodamine cleavage fluorescence; inhibition, % at 20 µM
USP28 inh: human USP28 deubiquitinase inhibition | Q96RU2 | purified USP28, Ub-rhodamine cleavage fluorescence, 30 min | inhibition, % at 25 µM | 47,000 tested, 3% active
USP10 block: blocks human USP10 ubiquitin-rhodamine cleavage. Q14694. purified USP10, Ub-rhodamine fluorescence, 60 min. inhibition, % at 20 µM. 47,000 tested, 1.1% active. AID 1645856
UCHL1 inh: blocks human UCHL1 ubiquitin-rhodamine cleavage | inhibition, % at 20 µM | 47,000 tested, 0.2% active | purified UCHL1, Ub-rhodamine cleavage fluorescence | AID 1645859 | P09936
OTUD3 block: inhibitors of human OTUD3 deubiquitinase | Q5T2D3 | purified OTUD3, Ub-rhodamine fluorescence, 2 h | inhibition, % at 25 µM | AID 1645858 | 47,000 tested, 0.7% active
Numbers without * were called inactive; . = not tested or not shown. An excerpt weighted towards active compounds, which were near 4.2% of everything screened. No stated cut-off is given here; in the data, active means inhibition above about 30%; inactive means the rest.

SMILES	USP7 inh	USP28 inh	USP10 block	UCHL1 inh	OTUD3 block
COc1ccc(-c2cc3nc([C@H](C)NC(=O)COc4ccccc4F)nn3cn2)cc1	27	12	18	7	23
COc1ccc([C@H]2C[C@@H](NCc3cccc(C)c3OC)CC[C@]23CCC(=O)N3)cc1OC	-1	-8	3	-3	-8
CC(C)=CCc1cccc2c(C3=C(O)C(=O)C(c4c[nH]c5c(CC=C(C)C)cccc45)=C(O)C3=O)c[nH]c12	7	52*	1	0	31*
O=[N+]([O-])c1ccc(NCC2COc3ccccc3O2)c(Cl)c1 (stereo not given)	-13	72*	8	8	11
COc1ccc(-c2nnc(-c3ccc(-n4ccnc4)nc3)o2)cc1F	-1	-6	-2	-3	-11
COc1ccccc1NC(=O)Cn1cc(C(=O)c2ccc(C)cc2)c(=O)c2cc(Cl)ccc21	8	2	31*	-1	12
COc1ccc(Cl)cc1-c1nc(-c2cccnc2)no1	.	-5	-6	-5	-3
COc1ccc([N+](=O)[O-])cc1NC(=O)COC(=O)c1ccc2[nH]c3c(c2c1)CCCC3	12	63*	50*	11	62*
O=C(Nc1ccccc1C(=O)N1CCN(Cc2ccncc2)CC1)c1ccc(Cl)cc1	0	-6	-1	-2	1
Cc1ccc2c(CNCCC3=CCCCC3)c(C(=O)O)n(C)c2c1	1	-2	72*	0	0
COC1=CC(=O)c2c(O)c(C)c(CC(C)=O)c(O)c2C1=O	-14	0	-11	10	-22
Cn1cc(CN2CC[C@H]3C[C@H](C(=O)Nc4cccnc4)O[C@@H]3C2)cn1	7	10	3	1	11
COc1ccccc1N(C(=O)Nc1ccccc1)C1=NCCC1	-2	46*	6	8	7
COc1ccccc1C(=O)Nc1ccc(Cc2ccncc2)cc1	0	35*	1	1	12
Cc1cccc(CSCCNC(=O)CN2C(=O)c3cccc4cccc2c34)c1	-4	4	-1	-4	-5
COc1ccc(CN(Cc2ccc3c(c2)CCO3)C2CC2)cc1	4	0	-2	0	9
COc1ccccc1-c1nnc2sc(COc3ccc(F)cc3)nn12	-13	.	1	1	6
COc1ccc(/C=C/C(=O)Nc2ccccc2C#N)cc1	4	.	8	0	0
CCn1ccc2c(cc(C(=O)Nc3cccc(F)c3)n2C)c1=O	1	43*	-3	-2	-4
COc1cc2c(cc1OC)CN(c1ncnc3scc(-c4ccccc4)c13)CC2	-19	1	-9	-8	-26
Cc1cc(C)c2cc3c(nc2c1)OC(=O)N(Cc1ccco1)C3	3	40*	3	3	10
CCOC(=O)c1ccccc1NC(=O)C(=O)CC(=O)c1ccc(OC)cc1	0	24	3	-2	0
O=c1[nH]c(C2CCN(S(=O)(=O)c3ccc(S(=O)(=O)NC4CC4)cc3)CC2)nc2c1nnn2Cc1ccccc1	-10	22	22	4	1
COc1cc(NC(=O)c2ccc3c(c2)OCO3)ccc1-c1cc2ccccc2oc1=O	25	43*	29	5	55*
CCOc1ccc(CCNC(=O)c2ccc3c(c2)N(CC)C(=O)c2ccccc2S3)cc1OCC	8	60*	7	5	2
Cc1ccc2c(c1)c(=O)c(C(=O)c1ccccc1)cn2CC(=O)Nc1ccc2c(c1)OCCO2	17	-5	26	4	-6
COc1ccc(C2CC(=O)N(Cc3ccc(F)cc3)C(=O)C2)cc1OC	8	4	2	7	15
Cn1c2ccccc2c(=O)c2c(=O)n(Cc3ccco3)c(-c3ccccc3F)nc21	5	-11	61*	11	-4
